Data published in PubChem BioAssay (EPA / NIEHS).
The source made the active and inactive calls. The calls were made as follows: active = hit-call score of the fitted dose curve at least 0.9, where 1 is the maximum; inactive = score below 0.9.

Assays:
[1] = ATG_CRE_CIS: Attagene CIS-FACTORIAL HepG2 Assay for human cAMP Responsive Element (CRE) binding protein 3 (AID 2282926); conditions: HepG2 CRE cis-reporter, Attagene multiplexed mRNA; actives raise or lower the signal
In short: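 Assay format: transient reporter transfection of HepG2, 24 h treatment, total RNA isolation with DNase I step. Reporter abundance read by fluorescence after PCR and capillary separation; DMSO-normalised gain or loss fitting.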

[2] = biological target: CCAAT/enhancer-binding protein beta (Homo sapiens) (UniProt P17676); test: ATG_C_EBP_CIS: Attagene CIS-FACTORIAL HepG2 Assay for human CCAAT/Enhancer Binding Protein (C/EBP) beta (AID 2282927); conditions: HepG2 Attagene cis-factorial transcription factor reporter; actives raise or lower the signal
In short: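 HepG2 transiently transfected with multiplexed reporter units under cis-regulatory promoters reporting endogenous C/EBPb activity. After 24 h exposure, reporter mRNA assayed by RT-PCR, fluorescent labelling, HpaI digestion and capillary electrophoresis; bidirectional fitting versus DMSO.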

[3] = ATG_CMV_CIS: Attagene CIS-FACTORIAL HepG2 Assay for human CMV (Internal Marker) (AID 2282928); conditions: HepG2 CMV promoter reporter, transcription factor profiling; actives raise or lower the signal;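 also: endpoint acts as a background internal control marker rather than a target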
In short: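 Readout: fluorescent reporter cDNA fragments separated by capillary electrophoresis after RT-PCR and HpaI cut. Cells: HepG2 carrying transfected cis-promoter reporter constructs, dosed 24 h. Endpoint serves as background internal-marker control, fit bidirectionally versus DMSO.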

[4] = biological target: Aryl hydrocarbon receptor (Homo sapiens) (UniProt P35869); test: ATG_Ahr_CIS: Attagene CIS-FACTORIAL HepG2 Assay for human Aryl Hydrocarbon Receptor (Ahr) (AID 2282930); conditions: HepG2 AhR cis-factorial reporter transcription; actives raise or lower the signal
In short: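 HepG2 cells transiently transfected with cis-element-driven multiplexed reporter units; endogenous AhR activity read as reporter mRNA 24 h after dosing, via RT-PCR, 6-FAM labelling, HpaI digestion and capillary electrophoresis. Bidirectional fit relative to DMSO.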

[5] = ATG_AP_1_CIS: Attagene CIS-FACTORIAL HepG2 Assay for human Activator Protein 1 (AP-1) (AID 2282931); conditions: HepG2 Attagene cis-factorial AP-1 reporter mRNA; actives raise or lower the signal
In short: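 Multiplexed HepG2 reporter assay, 24 h dosing. mRNA induction detected by RT-PCR plus capillary electrophoresis. Activity fitted in both directions against DMSO.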

[6] = ATG_AP_2_CIS: Attagene CIS-FACTORIAL HepG2 Assay for human Activator Protein 2 (AP-2) (AID 2282932); conditions: HepG2 AP-2 cis-reporter, Attagene transcription factor profiling; actives raise or lower the signal
In short: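 Read-out: fluorescent reporter mRNA via RT-PCR and capillary electrophoresis, 24 h post-dose in transiently transfected HepG2. Endogenous factors drive cis-promoter reporters; gain or loss of signal fitted bidirectionally against DMSO.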

[7] = biological target: Retinoic acid receptor alpha (Homo sapiens) (UniProt P10276); test: ATG_DR5_RAR_CIS: Attagene CIS-FACTORIAL HepG2 Assay for human Retinoic Acid Receptor Alpha (RARE), DR5 submotif (AID 2282934); conditions: HepG2 Attagene cis-factorial RARE DR5 reporter, mRNA; actives raise or lower the signal
In short: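 HepG2 cells transiently transfected with multiplexed reporter units; DR5 cis-element drives reporter through endogenous transcription factors. After 24 h dosing, reporter mRNA quantified by RT-PCR, fluorescent labeling, HpaI digestion and capillary electrophoresis; bidirectional fitting versus DMSO.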

[8] = biological target: Transcription factor E2F1 (Homo sapiens) (UniProt Q01094); test: ATG_E2F_CIS: Attagene CIS-FACTORIAL HepG2 Assay for human E2F Transcription Factor 1 (AID 2282935); conditions: HepG2 Attagene cis-reporter, E2F reporter RNA transcripts; actives raise or lower the signal
In short: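 Transient MRTU transfection of HepG2; 24 h compound exposure; RNA → oligo(dT) RT → PCR → FAM label → HpaI cut → CE fluorescence. Gain/loss of signal fit against DMSO.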

[9] = ATG_E_Box_CIS: Attagene CIS-FACTORIAL HepG2 Assay for human Enhancer Box (E-box) (AID 2282936); conditions: HepG2 E-box cis-reporter transcription, actives raise or lower the signal
In short: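 Transiently transfected HepG2, endogenous TF-driven reporters, 24 h dosing. Readout: RT-PCR plus capillary electrophoresis of fluorescent reporter fragments. Gain or loss of signal fitted bidirectionally against DMSO baseline.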

[10] = ATG_M_61_CIS: Attagene CIS-FACTORIAL HepG2 Assay for M61 Transcription Factor (Internal Marker) (AID 2282937); conditions: HepG2 Attagene CIS-FACTORIAL M61 internal marker reporter; actives raise or lower the signal
In short: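 Endogenous transcription factor activity in HepG2 is read through transiently transfected cis-element reporter units. After 24 h dosing, RNA undergoes reverse transcription, PCR and primer extension with 6-FAM before capillary electrophoresis; DMSO-referenced bidirectional fit.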

[11] = ATG_EGR_CIS: Attagene CIS-FACTORIAL HepG2 Assay for human Early Growth Response 1 (EGR1) (AID 2282938); conditions: HepG2 Attagene CIS-FACTORIAL EGR reporter mRNA; actives raise or lower the signal
In short: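 Activity is taken as induction or loss of reporter mRNA versus DMSO, fitted bidirectionally. Transcripts from cis-regulated reporter units in transiently transfected HepG2 were measured after 24 h by RT-PCR with capillary electrophoresis.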

[12] = ATG_M_19_CIS: Attagene CIS-FACTORIAL HepG2 Assay for M19 Transcription Factor (Internal Marker) (AID 2282939); conditions: HepG2 Attagene CIS-FACTORIAL M19 internal marker reporter; actives raise or lower the signal
In short: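 HepG2 cells transiently transfected with cis-regulated multiple reporter transcription units were dosed for 24 h; reporter mRNA was quantified by RT-PCR, 6-FAM primer-extension labelling, HpaI digestion and capillary electrophoresis, with bidirectional fitting against DMSO baseline.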

[13] = ATG_Ets_CIS: Attagene CIS-FACTORIAL HepG2 Assay for human Erythroblast Transformation Specific (ETS) (AID 2282941); conditions: HepG2 ETS cis-reporter transcription, actives raise or lower the signal
In short: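 RT-PCR/capillary electrophoresis fluorescence read-out of reporter mRNA; HepG2 transient multi-reporter transfection; 24 h compound exposure; gain or loss of signal fitted bidirectionally relative to DMSO.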

[14] = biological target: Hepatocyte nuclear factor 3-beta (Homo sapiens) (UniProt Q9Y261); test: ATG_FoxA2_CIS: Attagene CIS-FACTORIAL HepG2 Assay for human Forkhead box A2 (FOXA2) (AID 2282942); conditions: HepG2 cis-reporter transcription factor activity, 24 h; actives raise or lower the signal
In short: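 Reporter transcript induction is measured by fluorescence after capillary electrophoresis of RT-PCR products from HepG2 cells exposed 24 h. Cis-regulated reporter units report endogenous factor activity; curves fitted both directions against DMSO.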

[15] = ATG_FoxO_CIS: Attagene CIS-FACTORIAL HepG2 Assay for human Forkhead box O (FoxO) (AID 2282943); conditions: HepG2 Attagene cis-reporter, FoxO element, mRNA; actives raise or lower the signal
In short: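 HepG2 cells transiently transfected with cis-element-driven reporter units report endogenous FoxO activity. After 24 h chemical exposure, reporter mRNA quantified by RT-PCR, fluorescent labeling, HpaI digestion and capillary electrophoresis; bidirectional fit versus DMSO.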

[16] = ATG_GATA_CIS: Attagene CIS-FACTORIAL HepG2 Assay for human GATA Binding Protein (AID 2282944); conditions: HepG2 GATA cis-element reporter, Attagene multiplex mRNA; actives raise or lower the signal
In short: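 HepG2 cells transiently transfected with multiplexed cis-element reporter units reflecting endogenous transcription factor activity; reporter mRNA measured after 24 h dosing by RT-PCR, 6-FAM labeling, HpaI digestion and capillary electrophoresis. Bidirectional fitting versus DMSO baseline.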

[17] = ATG_GLI_CIS: Attagene CIS-FACTORIAL HepG2 Assay for human Zinc Finger Protein GLI1 (AID 2282945); conditions: HepG2, Attagene cis-factorial reporter mRNA, GLI element; actives raise or lower the signal
In short: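 Transiently transfected HepG2 cells report endogenous transcription factor activity via cis-element-driven reporter units. After 24 h compound exposure, reporter mRNA was measured by RT-PCR with capillary electrophoresis; bidirectional fitting against DMSO baseline.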

[18] = ATG_DR4_LXR_CIS: Attagene CIS-FACTORIAL HepG2 Assay for human Liver X Receptor (LXR), DR4 submotif (AID 2282929); conditions: HepG2 Attagene DR4 cis-reporter, mRNA transcription; actives raise or lower the signal
In short: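 Fluorescence intensity of labelled reporter cDNA fragments, separated by capillary electrophoresis, gives the signal. HepG2 cells bearing cis-regulated reporter constructs were treated 24 h; activity fitted bidirectionally relative to DMSO negative control.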

Measured: outcome

Sequence of Transcription factor E2F1 (Homo sapiens) (Q01094 whole entry, looked up): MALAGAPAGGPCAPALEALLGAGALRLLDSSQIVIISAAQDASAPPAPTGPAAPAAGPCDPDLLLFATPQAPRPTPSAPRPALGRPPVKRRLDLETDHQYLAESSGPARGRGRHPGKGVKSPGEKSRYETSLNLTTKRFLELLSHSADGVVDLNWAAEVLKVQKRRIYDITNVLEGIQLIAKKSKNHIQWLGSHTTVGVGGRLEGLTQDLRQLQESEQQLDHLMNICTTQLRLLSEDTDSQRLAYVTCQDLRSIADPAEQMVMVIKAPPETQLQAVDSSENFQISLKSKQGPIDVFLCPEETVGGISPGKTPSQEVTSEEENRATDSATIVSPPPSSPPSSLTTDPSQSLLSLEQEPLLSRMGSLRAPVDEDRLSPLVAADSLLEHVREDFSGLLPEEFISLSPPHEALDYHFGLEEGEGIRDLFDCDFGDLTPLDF
Sequence of Retinoic acid receptor alpha (Homo sapiens) (P10276 whole entry, looked up): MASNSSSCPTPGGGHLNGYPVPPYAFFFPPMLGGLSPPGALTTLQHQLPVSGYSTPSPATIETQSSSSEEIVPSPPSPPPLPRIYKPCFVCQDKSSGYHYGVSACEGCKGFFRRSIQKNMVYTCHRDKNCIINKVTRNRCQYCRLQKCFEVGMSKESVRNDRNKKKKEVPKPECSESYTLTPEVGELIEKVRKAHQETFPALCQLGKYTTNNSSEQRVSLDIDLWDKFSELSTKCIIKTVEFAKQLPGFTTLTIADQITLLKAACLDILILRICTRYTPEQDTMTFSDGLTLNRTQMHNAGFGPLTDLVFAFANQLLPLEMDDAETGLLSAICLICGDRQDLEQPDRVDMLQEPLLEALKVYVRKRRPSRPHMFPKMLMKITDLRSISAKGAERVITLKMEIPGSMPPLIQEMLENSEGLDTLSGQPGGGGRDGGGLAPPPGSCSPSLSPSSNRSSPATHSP
Sequence of Aryl hydrocarbon receptor (Homo sapiens) (P35869 whole entry, looked up): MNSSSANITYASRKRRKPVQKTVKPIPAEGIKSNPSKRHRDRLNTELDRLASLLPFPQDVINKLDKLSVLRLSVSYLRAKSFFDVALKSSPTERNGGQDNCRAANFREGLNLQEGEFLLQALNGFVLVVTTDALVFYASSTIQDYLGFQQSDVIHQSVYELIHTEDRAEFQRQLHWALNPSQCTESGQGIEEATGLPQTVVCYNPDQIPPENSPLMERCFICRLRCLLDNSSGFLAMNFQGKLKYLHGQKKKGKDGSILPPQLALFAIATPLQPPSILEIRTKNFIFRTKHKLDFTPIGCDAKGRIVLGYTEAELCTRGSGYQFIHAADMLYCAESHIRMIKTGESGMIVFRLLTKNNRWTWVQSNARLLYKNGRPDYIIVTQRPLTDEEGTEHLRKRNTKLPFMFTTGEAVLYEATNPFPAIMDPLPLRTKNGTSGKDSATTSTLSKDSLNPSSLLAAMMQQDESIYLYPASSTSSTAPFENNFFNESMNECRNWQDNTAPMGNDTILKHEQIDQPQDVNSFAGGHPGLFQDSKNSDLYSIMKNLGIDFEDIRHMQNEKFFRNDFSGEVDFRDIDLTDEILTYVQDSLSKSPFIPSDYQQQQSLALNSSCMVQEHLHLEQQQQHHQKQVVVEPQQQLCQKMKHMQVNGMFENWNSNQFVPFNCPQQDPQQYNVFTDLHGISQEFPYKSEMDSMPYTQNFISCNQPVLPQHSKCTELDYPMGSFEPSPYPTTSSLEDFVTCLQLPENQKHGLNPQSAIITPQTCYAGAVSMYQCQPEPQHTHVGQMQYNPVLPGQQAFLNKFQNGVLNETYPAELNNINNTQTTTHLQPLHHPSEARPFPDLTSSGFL
Sequence of Hepatocyte nuclear factor 3-beta (Homo sapiens) (Q9Y261 whole entry, looked up): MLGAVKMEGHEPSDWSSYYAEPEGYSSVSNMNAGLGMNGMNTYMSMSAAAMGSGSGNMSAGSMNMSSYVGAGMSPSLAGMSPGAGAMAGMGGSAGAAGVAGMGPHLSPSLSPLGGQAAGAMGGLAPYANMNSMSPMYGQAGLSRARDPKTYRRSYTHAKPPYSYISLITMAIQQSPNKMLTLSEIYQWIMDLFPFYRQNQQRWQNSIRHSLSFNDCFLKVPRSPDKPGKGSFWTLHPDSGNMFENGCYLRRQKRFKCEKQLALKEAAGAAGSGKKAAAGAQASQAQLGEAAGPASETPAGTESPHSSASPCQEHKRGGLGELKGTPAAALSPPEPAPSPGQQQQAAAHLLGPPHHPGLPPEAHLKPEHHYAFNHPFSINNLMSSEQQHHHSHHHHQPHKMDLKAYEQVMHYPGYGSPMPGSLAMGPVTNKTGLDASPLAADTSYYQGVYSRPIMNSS
Sequence of CCAAT/enhancer-binding protein beta (Homo sapiens) (P17676 whole entry, looked up): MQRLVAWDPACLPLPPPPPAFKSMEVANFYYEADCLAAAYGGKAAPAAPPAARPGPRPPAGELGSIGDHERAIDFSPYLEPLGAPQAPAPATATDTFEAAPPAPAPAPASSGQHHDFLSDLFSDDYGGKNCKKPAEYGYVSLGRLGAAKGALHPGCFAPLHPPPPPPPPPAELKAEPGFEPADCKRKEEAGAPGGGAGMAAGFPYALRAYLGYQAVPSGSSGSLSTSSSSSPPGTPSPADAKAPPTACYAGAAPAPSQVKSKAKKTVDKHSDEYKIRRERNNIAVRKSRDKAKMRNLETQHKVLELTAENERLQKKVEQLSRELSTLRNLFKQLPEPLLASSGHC

Nc1nc(N)nc(NC2CC2)n1
not listed: [18]
inactive: all other assays above

CCOP(=S)(OCC)SCCSCC
not listed: [14] | [18]
inactive: all other assays above

CCC(CC)Nc1c([N+](=O)[O-])cc(C)c(C)c1[N+](=O)[O-]
not listed: [7] | [18]
inactive: all other assays above

CC1=NNC(=O)N(/N=C/c2cccnc2)C1
inactive: all assays above
